Consider 17 molecules from PubChem BioAssay AID652283 (National Center for Advancing Translational Sciences (NCATS), 2013).

Records with an inconclusive call do not appear. A number with no mark means an inactive call. Active and inactive are the calls of the source. Calls come from the whole dose curve; as a rule, active = well fitted inhibition curve with a large enough effect; inconclusive = small, poorly fitted or top-dose-only effect; inactive = no such curve, though single readings can be large or run the other way.

The nature of the test: qHTS Assay for Lipid Storage Modulators: COS7 Assay against Probe and Analogs. Particulars: COS7 lipid droplet area, BODIPY imaging, 18 h; cells loaded with 400 µM oleic acid. In short, it runs like this: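 Lipid droplets, stained with BODIPY 493/503 (nuclei with Hoechst), were counted from microscope images by visual examination and image segmentation. Before fixation, COS7 cells had 17-18 h compound exposure with 400 microM oleic acid in 5% FBS medium, 0.2% DMSO.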
A general note: In qHTS, concentration-response curves come from the screen itself.
As to `O=C(NC1CCCc2c1cnn2-c1ccc(F)cc1F)C1CCCCC1` (configuration not stated), the max response is 3.71%. For the molecule `CCOc1cc(CCNC(=O)c2cc3sccc3n2Cc2ccccc2)cc(F)c1OCC`, the Potency is 2.35 µM (active). `CCOC(=O)C1CCN(C(=O)C(C)(C)NC(=O)Nc2ccc(F)c(F)c2)CC1`: the max response is -20.8%. Regarding `CCOc1ccc(CCNC(=O)c2cc3sccc3n2Cc2ccc(-n3cncn3)cc2)cc1OCC`, the Potency is 5.9 µM (active). Same read-out and setting: the value for `CCOc1ccc(CCNC(=O)c2cc3sccc3n2C)cc1OCC` was 8.33 µM (active). On to `CCOc1ccc(CCNC(=O)c2ccnn2Cc2cccc(C)c2)cc1OCC`, for which the Potency is 13.2 µM (active). As to `O=C(NCCc1ccc2c(c1)OCO2)c1cc2sccc2[nH]1`, the max response is 5.04%. `CCOc1ccc(CCNC(=O)c2cc3ccccc3n2Cc2ccc(Cl)c(F)c2)cc1OCC`: the Potency is 0.332 µM (active). For `O=C(N[C@H]1CCCc2c1cnn2-c1ccc(F)cc1F)c1ccccn1`, the max response is 6.84%. On to `O=C(O)CCc1ccc(NCc2cccc(Oc3ccccc3)c2)cc1`, for which the max response was -0.35%. Same read-out and setting: the figure for `CN(C)Cc1ccc(-c2nc3cccc4c3n2CCNC4=O)cc1` is 3.13%. As to `COc1cccc(-n2ncc3c2CCCC3NC(=O)c2ccccn2)c1` (configuration not stated), the Potency was 5.9 µM (active). Consider `Cc1cccc(-c2ccc3ncnc(NCc4cccc(F)c4)c3c2)c1`, for which the max response was -9.55%. On to `CCOc1cc(F)c(CCNC(=O)c2cc3sccc3n2Cc2ccccc2)cc1OCC`, for which the max response was -106%. Same read-out and setting: the figure for `O=C(O)c1cccc(-c2noc(-c3ccccc3F)n2)c1` is -6.12%; for `CCNC(=O)C1CCN(C(=O)C(C)(C)NC(=O)Nc2ccccc2Cl)CC1` it is -3.83%.

With `CCOC(=O)C1CCN(C(=O)C(C)(C)NC(=O)Nc2cccc(-c3csc(C)n3)c2)CC1`, the max response is 3.3%.
